These results are taken from PubChem BioAssay (NCI).

About 83,000 compounds went through this panel and 20% of them were active in at least one assay; those are over-represented in the sample as a whole.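 Growth was measured after 48 h exposure to one concentration of compound in 96-well plates. Values under 10 count as active.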 Values without a mark were called inactive. Calls of active or inactive are those of the source.

The subject of this assay is NCI-H322M lung. The experiment in a line: NCI-60 one-dose screen, 48 h (100 = growth as untreated, 0 = no growth, -100 = all killed). To be noted: 10 µM unless noted.
Consider `C[C@@H]1OCC2(CCN(c3cnc(C(=O)Nc4cc(F)cc5cccnc45)cn3)CC2)[C@@H]1N`, for which the growth was 85.3%.
For the molecule `Cn1c(SCC(=O)c2ccc(F)cc2)nc2ccccc2c1=O`, the growth is 99.8%.
With `O=C(CCCCCC/C=C\c1csc(Br)n1)NO` the figure was 100%; with `COc1ccc(-c2cc(-c3ccc(N4CCOCC4)cc3)n3c(n2)nc2ccccc23)cc1OC`, 94.6%.
In the case of `CN(C)c1cccc2c(S(=O)(=O)Nc3cccc(-c4csc(NC(=O)CCCCCN5CCN(CCO)CC5)n4)c3)cccc12` it was 88.2%; in that of `O=c1nc(Nc2ccc([N+](=O)[O-])cc2O)sc2ccccc12`, 51.4%.
As for `CCc1cc(OC(=O)N2CCC(N3CCCCC3)CC2)ccc1Nc1cc(-c2ccc(-n3cccn3)cc2)[nH]n1`, the growth was 101%.
With `COc1ccc(-c2c(C(N)=O)c(N)n(Cc3nc4ccccc4[nH]3)c(=O)c2C#N)c(OC)c1` the figure was 97.3%; with `CCOC(=O)Nc1ccc2c(ccn2C(=O)c2cccc(F)c2)c1`, 61.8%.
`CN(C)CCCOc1ccc(C(=C(c2ccccc2)C2CCCC2)c2ccc(OCCCN(C)C)cc2)cc1`: the growth was -97% (active).
In the case of `CN1CCC[C@]2(C)[C@H]3CC[C@@H]4[C@@H]5[C@H]6OC[C@@]5(CCC6(C)C)CC[C@@]4(C)[C@]3(C)CC[C@H]2C1(C)C` it was 87.8%.
For `CNC(=O)c1cc(-c2ccc(NC(=S)Nc3cccc(C(F)(F)F)c3)cc2)nc2cccnc12`, the growth is 96.1%.
In the case of `CC1(C)C=Cc2cc(/C(N)=N/C(N)=N/c3nc4ccccc4s3)ccc2O1` it was 93.8%.
With `C#Cc1cc(C(=O)Nc2ccc(CNCCN3CCOCC3)c(C(F)(F)F)c2)ccc1C`, the growth is 98.3%.
Regarding `CC(C)(O)c1cncc(-c2ccc3ncc(C#N)c(N4CCc5cc(F)c(Cl)cc54)c3c2)c1`, the growth is 11%.
In the case of `CN1CCN(Cc2ccc(/C=N/Nc3ccnc4cc(Cl)ccc34)cc2)CC1` it was 87.5%; in that of `Cc1ccc(C(=O)CSc2nnc(-c3ccc(-c4ccc(Cl)cc4)nc3C)o2)cc1`, 95.8%; in that of `Cc1ccccc1N1CCN(C2=C(Cl)C(=O)c3ncccc3C2=O)CC1`, 89.9%.
With `O=C1Nc2ccccc2/C1=C/c1ccc(OCC(=O)c2ccccc2)cc1` the figure was 98%; with `CC1=C(C)C(=O)C(Nc2ccc3c(c2)OCCO3)=C(Br)C1=O`, 102%.
For the molecule `CCN(CC)c1ccc(/C=N/NC(=O)c2ccc(S(N)(=O)=O)cc2)c(O)c1`, the growth was 22.1%.
In the case of `Cc1ccc(S(=O)(=O)NCCCNc2nc(Nc3ccc(N4CCN(C)CC4)cc3)nc3ccsc23)cc1` it was 52.7%; in that of `CN1CCN(Cc2ccc(NC(=O)c3cncc(C#Cc4cnc5ccc(NCCO)nn45)c3)cc2C(F)(F)F)CC1`, -15% (active); in that of `COC(=O)c1cccc(NC2=C(Cl)C(=O)c3nc(C)ccc3C2=O)c1`, 103%.
As for `O=C1Nc2cc(Cl)ccc2/C1=C\c1ccc(OCc2ccccc2)cc1`, the growth is 99.5%.
Consider `Cc1ccc(-c2csc(N/N=C/c3cccs3)n2)cc1`, for which the growth is 97%.
In the case of `O=[N+]([O-])c1ccc(NC(=S)NNC(=S)Nc2ccc(Br)cc2)cc1` it was 63.3%.
